# According to publication PMC5540273 (PLoS ONE, 2017):
# Several values for one entry are separate records, joined by “and”; a condition that tells them apart may be missing. Identical values can stand only once. Like-named read-outs stand apart in the source and are kept apart here.
# Experiments:
# [1] = test system: PIKFYVE; details: concentration: 1 μM, replicates: in singlicate, n = 1
# [2] = test system: PIM1; details: concentration: 1 μM, replicates: in singlicate, n = 1
# [3] = test system: PIM2; details: concentration: 1 μM, replicates: in singlicate; n = 1
# [4] = test system: PIM3; details: concentration: 1 μM, replicates: in singlicate, n = 1
# [5] = test system: PIP5K1A; details: concentration: 1 μM, replicates: in singlicate, n = 1
# [6] = test system: PIP5K1C; details: concentration: 1 μM, replicates: in singlicate, n = 1
# [7] = test system: PIP5K2B; details: concentration: 1 μM, replicates: in singlicate, n = 1
# [8] = test system: T1, PIP5K2C; details: concentration: 1 μM, replicates: in singlicate, n = 1
# T1 construct: gene PIP4K2C
# [9] = test system: T2, PKAC-alpha; details: concentration: 1 μM, replicates: in singlicate, n = 1
# T2 construct: gene PRKACA
# [10] = test system: T3, PKAC-beta; details: concentration: 1 μM, replicates: in singlicate, n = 1
# T3 construct: gene PRKACB
# [11] = test system: PKMYT1; details: concentration: 1 μM, replicates: in singlicate, n = 1
# [12] = test system: PKN1; details: concentration: 1 μM, replicates: in singlicate, n = 1
# [13] = test system: PKN2; details: concentration: 1 μM, replicates: in singlicate, n = 1
# [14] = test system: PLK1; details: concentration: 1 μM, replicates: in singlicate, n = 1
# [15] = test system: PLK2; details: concentration: 1 μM, replicates: in singlicate, n = 1
# [16] = test system: PLK3; details: concentration: 1 μM, replicates: in singlicate, n = 1
# [17] = test system: PLK4; details: concentration: 1 μM, replicates: in singlicate, n = 1
# [18] = test system: PRKCD; details: concentration: 1 μM, replicates: in singlicate, n = 1
# [19] = test system: PRKCE; details: concentration: 1 μM, replicates: in singlicate, n = 1
# [20] = test system: PRKCH; details: concentration: 1 μM, replicates: in singlicate, n = 1
# 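Further: KINOMEscan kinase panel screen.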
smiles,measurement,setting,value
CN1c2ccc(CNc3ccc(F)cc3)cc2-c2c(cnn2C)S1(=O)=O,%Inh,[1],17%
same,%Inh,[2],0%
same,%Inh,[3],14%
same,%Inh,[4],5%
same,%Inh,[5],5%
same,%Inh,[6],23%
same,%Inh,[7],0%
same,%Inh,[8],24%
same,%Inh,[9],5%
same,%Inh,[10],0%
same,%Inh,[11],0%
same,%Inh,[12],0%
same,%Inh,[13],0%
same,%Inh,[14],11%
same,%Inh,[15],15%
same,%Inh,[16],11%
same,%Inh,[17],0%
same,%Inh,[18],0%
same,%Inh,[19],5%
same,%Inh,[20],0%
COc1cc(Nc2nccc(N3CCC(NC(=O)c4cccc(NC(C)=O)c4)C3)n2)cc(OC)c1OC (centres unmarked) [GSK1379754],%Inh,[1],0%
same,%Inh,[2],0%
same,%Inh,[3],0%
same,%Inh,[4],0%
same,%Inh,[5],0%
same,%Inh,[6],45%
same,%Inh,[7],18%
same,%Inh,[8],92.4%
same,%Inh,[9],3%
same,%Inh,[10],11%
same,%Inh,[11],0%
same,%Inh,[12],0%
same,%Inh,[13],0%
same,%Inh,[14],0%
same,%Inh,[15],0%
same,%Inh,[16],3%
same,%Inh,[17],75%
same,%Inh,[18],8%
same,%Inh,[19],0%
same,%Inh,[20],2%
Cc1cn2c(=O)cc(N3CCOCC3)nc2n1Cc1cccc(Cl)c1Cl [GSK2334006],%Inh,[1],50%
same,%Inh,[2],10%
same,%Inh,[3],0%
same,%Inh,[4],0%
same,%Inh,[5],0%
same,%Inh,[6],30%
same,%Inh,[7],0%
same,%Inh,[8],10%
same,%Inh,[9],3%
same,%Inh,[10],29%
same,%Inh,[11],12%
same,%Inh,[12],33%
same,%Inh,[13],0%
same,%Inh,[14],24%
same,%Inh,[15],0%
same,%Inh,[16],0%
same,%Inh,[17],0%
same,%Inh,[18],0%
same,%Inh,[19],13%
same,%Inh,[20],28%
Fc1ccc(-c2nn3c(OCC(F)(F)F)cccc3c2-c2ccncc2)cc1 [GW514784],%Inh,[1],51%
same,%Inh,[2],0%
same,%Inh,[3],0%
same,%Inh,[4],0%
same,%Inh,[5],50%
same,%Inh,[6],69%
same,%Inh,[7],18%
same,%Inh,[8],32%
same,%Inh,[9],6%
same,%Inh,[10],32%
same,%Inh,[11],0%
same,%Inh,[12],0%
same,%Inh,[13],0%
same,%Inh,[14],0%
same,%Inh,[15],0%
same,%Inh,[16],0%
same,%Inh,[17],0%
same,%Inh,[18],0%
same,%Inh,[19],14%
same,%Inh,[20],13%
Cl.Cl.Cl.Fc1ccc(-c2ncn(C3CCNCC3)c2-c2ccnc(Nc3ccccc3)n2)cc1 [SB-238039],%Inh,[1]; 1 µM,5% and 24%
same,%Inh,[2]; 1 µM,15% and 2%
same,%Inh,[3],0%
same,%Inh,[4]; 1 µM,19% and 0%
same,%Inh,[5]; 1 µM,46% and 0%
same,%Inh,[6]; 1 µM,25% and 0%
same,%Inh,[7]; 1 µM,24% and 0%
same,%Inh,[8]; 1 µM,48% and 41%
same,%Inh,[9]; 1 µM,64% and 46%
same,%Inh,[10]; 1 µM,73% and 65%
same,%Inh,[11]; 1 µM,0% and 1%
same,%Inh,[12]; 1 µM,0% and 9%
same,%Inh,[13]; 1 µM,0% and 24%
same,%Inh,[14]; 1 µM,4% and 0%
same,%Inh,[15]; 1 µM,6% and 0%
same,%Inh,[16]; 1 µM,15% and 0%
same,%Inh,[17]; 1 µM,7% and 26%
same,%Inh,[18]; 1 µM,66% and 28%
same,%Inh,[19]; 1 µM,69% and 29%
same,%Inh,[20]; 1 µM,58% and 19%
[2H]C([2H])(c1cccc(C(F)(F)F)c1C)n1ccn2c(=O)nc(N3CCOCC3)cc12 [GSK2336394],%Inh,[1],0%
same,%Inh,[2],0%
same,%Inh,[3],0%
same,%Inh,[4],0%
same,%Inh,[5],0%
same,%Inh,[6],31%
same,%Inh,[7],4%
same,%Inh,[8],0%
same,%Inh,[9],0%
same,%Inh,[10],12%
same,%Inh,[11],0%
same,%Inh,[12],39%
same,%Inh,[13],0%
same,%Inh,[14],0%
same,%Inh,[15],0%
same,%Inh,[16],0%
same,%Inh,[17],0%
same,%Inh,[18],6%
same,%Inh,[19],2%
same,%Inh,[20],0%
COc1cc2c(cc1OCCN1CCN(C)CC1)ncc1c3ccc(C#N)cc3[nH]c21,%Inh,[1],64%
same,%Inh,[2],34%
same,%Inh,[3],90.9%
same,%Inh,[4],63%
same,%Inh,[5],57%
same,%Inh,[6],55%
same,%Inh,[7],94.8%
same,%Inh,[8],35%
same,%Inh,[9],0%
same,%Inh,[10],0%
same,%Inh,[11],0%
same,%Inh,[12],56%
same,%Inh,[13],25%
same,%Inh,[14],0%
same,%Inh,[15],16%
same,%Inh,[16],16%
same,%Inh,[17],0%
same,%Inh,[18],1%
same,%Inh,[19],0%
same,%Inh,[20],0%
Fc1ccc(-c2ncn(CCCN3CCOCC3)c2-c2cccnc2)cc1 [SB-211743],%Inh,[1],0%
same,%Inh,[2],12%
same,%Inh,[3],2%
same,%Inh,[4],0%
same,%Inh,[5],5%
same,%Inh,[6],0%
same,%Inh,[7],5%
same,%Inh,[8],0%
same,%Inh,[9],0%
same,%Inh,[10],25%
same,%Inh,[11],0%
same,%Inh,[12],0%
same,%Inh,[13],13%
same,%Inh,[14],0%
same,%Inh,[15],0%
same,%Inh,[16],15%
same,%Inh,[17],0%
same,%Inh,[18],6%
same,%Inh,[19],0%
same,%Inh,[20],0%
COc1ccc(Nc2nccc(N3CCC(NC(=O)Nc4cccc(C(C)=O)c4)C3)n2)cc1 (centres unmarked) [GSK1379731],%Inh,[1],0%
same,%Inh,[2],0%
same,%Inh,[3],0%
same,%Inh,[4],0%
same,%Inh,[5],0%
same,%Inh,[6],24%
same,%Inh,[7],12%
same,%Inh,[8],3%
same,%Inh,[9],2%
same,%Inh,[10],0%
same,%Inh,[11],0%
same,%Inh,[12],3%
same,%Inh,[13],0%
same,%Inh,[14],7%
same,%Inh,[15],0%
same,%Inh,[16],0%
same,%Inh,[17],0%
same,%Inh,[18],0%
same,%Inh,[19],0%
same,%Inh,[20],0%
O=C(Nc1n[nH]c2cc(-c3cccc(F)c3)ccc12)C1CC1 [SB-735464],%Inh,[1],0%
same,%Inh,[2],2%
same,%Inh,[3],0%
same,%Inh,[4],4%
same,%Inh,[5],37%
same,%Inh,[6],18%
same,%Inh,[7],5%
same,%Inh,[8],11%
same,%Inh,[9],3%
same,%Inh,[10],6%
same,%Inh,[11],1%
same,%Inh,[12],7%
same,%Inh,[13],17%
same,%Inh,[14],0%
same,%Inh,[15],37%
same,%Inh,[16],13%
same,%Inh,[17],4%
same,%Inh,[18],0%
same,%Inh,[19],34%
same,%Inh,[20],8%
